Assay [1] is described as follows: qHTS assay to identify small molecule antagonists of the thyroid receptor (TR) signaling pathway (AID 743065). Further: nearly all actives have a fitted effect of over 55% in size. Further: potency means the concentration at half of the fitted maximal effect. The procedure, abridged: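 Antagonism measured as loss of luciferase signal in GH3 cells stably carrying a TRE-luciferase reporter, co-treated with compound and T3 (1 nM final) for 23.5 h at 37 C. Viability was read in the same well by CellTiter-Fluor.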
A general note: Quantitative high-throughput screening tests each substance at several concentrations.

Assay [2] deals with thyroid hormone receptor (rat, GH3 cells). Description: qHTS assay to identify small molecule agonists of the thyroid receptor (TR) signaling pathway (AID 743066; calls by dose curve).
Assay [3] is described as follows: qHTS assay to identify small molecule antagonists of the estrogen receptor alpha (ER-alpha) signaling pathway - cell viability counter screen (AID 743074; calls by dose curve;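 further: HEK293 cells carrying ER-alpha-UAS-bla reporter stimulated with 17beta-estradiol; nearly all actives have a fitted effect of over 45% in size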; further: potency means the concentration at half of the fitted maximal effect).
Assay [4] deals with Estrogen receptor (Homo sapiens) (UniProt P03372). Description: qHTS assay to identify small molecule agonists of the estrogen receptor alpha (ER-alpha) signaling pathway (AID 743075; calls by dose curve;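 further: HEK293 GripTite cells with ER-alpha and UAS-driven beta-lactamase reporter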; further: potency means the concentration at half of the fitted maximal effect).
Chain of Estrogen receptor (Homo sapiens) (P03372 whole entry, looked up): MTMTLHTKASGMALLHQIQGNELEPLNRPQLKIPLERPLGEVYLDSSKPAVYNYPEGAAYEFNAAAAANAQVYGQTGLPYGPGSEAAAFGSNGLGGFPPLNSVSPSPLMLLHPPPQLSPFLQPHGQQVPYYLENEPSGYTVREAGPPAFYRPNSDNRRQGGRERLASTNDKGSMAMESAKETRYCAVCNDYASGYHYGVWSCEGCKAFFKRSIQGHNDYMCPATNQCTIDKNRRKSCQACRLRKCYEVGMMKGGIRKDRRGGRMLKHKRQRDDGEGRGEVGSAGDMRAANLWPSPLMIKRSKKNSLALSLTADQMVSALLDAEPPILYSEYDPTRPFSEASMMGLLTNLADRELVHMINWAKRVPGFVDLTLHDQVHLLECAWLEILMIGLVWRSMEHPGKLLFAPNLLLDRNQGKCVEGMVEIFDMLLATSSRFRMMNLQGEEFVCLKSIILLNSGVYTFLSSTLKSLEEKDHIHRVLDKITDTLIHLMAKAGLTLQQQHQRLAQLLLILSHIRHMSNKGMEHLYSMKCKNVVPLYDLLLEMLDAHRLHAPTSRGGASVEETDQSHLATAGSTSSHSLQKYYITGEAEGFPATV
For assay [5] the target is unchanged. Nature of the assay: qHTS assay to identify small molecule agonists of the estrogen receptor alpha (ER-alpha) signaling pathway using the BG1 cell line (AID 743079). Further: nearly all actives have a fitted effect of over 20% in size. Further: potency means the concentration at half of the fitted maximal effect.
A short description of assay [6]: qHTS assay to identify small molecule antagonists of the estrogen receptor alpha (ER-alpha) signaling pathway using the BG1 cell line (AID 743080; calls by dose curve;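 further: BG1 cells stimulated with 17beta-estradiol alongside compound; nearly all actives have a fitted effect of over 25% in size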; further: potency means the concentration at half of the fitted maximal effect). The procedure, abridged: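 Quantitative HTS on the Tox21 10K library: BG1 cells with endogenous ER-alpha and ERE-luciferase reporter, 17beta-estradiol stimulation, 21.5 h compound exposure, luminescence endpoint with parallel fluorescence cytotoxicity counter-read.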

Assay [7] is described as follows: qHTS assay to identify small molecule antagonists of the estrogen receptor alpha (ER-alpha) signaling pathway using the BG1 cell line - cell viability counter screen (AID 743081).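 Further: compound given together with 17beta-estradiol as the ER stimulus; nearly all actives have a fitted effect of over 45% in size.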 Further: potency means the concentration at half of the fitted maximal effect.
In another assay the target is Aromatase (Homo sapiens) (UniProt P11511). Nature of the assay: qHTS assay to identify aromatase inhibitors (AID 743083). Further: nearly all actives have a fitted effect of over 55% in size. Further: potency means the concentration at half of the fitted maximal effect.
Chain of Aromatase (Homo sapiens) (P11511 whole entry, looked up): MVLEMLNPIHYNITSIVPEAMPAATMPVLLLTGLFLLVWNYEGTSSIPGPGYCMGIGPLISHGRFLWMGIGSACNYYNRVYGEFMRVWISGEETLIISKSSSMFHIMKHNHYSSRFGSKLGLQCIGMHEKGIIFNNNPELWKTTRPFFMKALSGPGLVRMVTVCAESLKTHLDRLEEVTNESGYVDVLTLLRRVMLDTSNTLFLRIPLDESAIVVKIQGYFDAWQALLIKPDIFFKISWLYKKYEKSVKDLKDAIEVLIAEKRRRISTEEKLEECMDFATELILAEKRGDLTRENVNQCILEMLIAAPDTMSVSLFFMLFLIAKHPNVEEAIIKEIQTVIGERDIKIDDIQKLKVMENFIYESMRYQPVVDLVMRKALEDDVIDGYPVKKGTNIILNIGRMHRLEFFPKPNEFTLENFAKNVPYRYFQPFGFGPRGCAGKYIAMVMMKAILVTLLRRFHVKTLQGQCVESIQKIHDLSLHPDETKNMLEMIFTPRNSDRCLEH
Assay [8] is described as follows: qHTS assay to identify aromatase inhibitors - cell viability counter screen (AID 743084).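 Further: cells stimulated with testosterone during compound exposure; nearly all actives have a fitted effect of over 55% in size.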 Further: potency means the concentration at half of the fitted maximal effect.
Assay [9] has as its target Aryl hydrocarbon receptor (Homo sapiens) (UniProt P35869). Description: qHTS assay to identify small molecule that activate the aryl hydrocarbon receptor (AhR) signaling pathway (AID 743085). Further: nearly all actives have a fitted effect of over 15% in size. Further: potency means the concentration at half of the fitted maximal effect.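 On activation: HG2L7.5c1 human HepG2 liver cells with stably integrated DRE-driven firefly reporter; series mostly up to about 70 µM.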 The method in brief: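 HepG2 cells stably carrying a 20-DRE firefly luciferase reporter (HG2L7.5c1) treated with compound for 24 hr at 37C. Luciferase read by ONE-Glo luminescence, with CellTiter-Fluor viability read first.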

Assay [10] can be described thus: qHTS assay to identify small molecule that activate the aryl hydrocarbon receptor (AhR) signaling pathway - cell viability counter screen (AID 743086). Further: series mostly up to about 70 µM; nearly all actives have a fitted effect of over 45% in size. The method in brief:
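Cytotoxicity counter screen: CellTiter-Fluor signal (30 min, 37 C) in 4000 HepG2 cells/well carrying the DRE-luciferase reporter, following 24 h compound exposure at 37 C.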

Assay [11] concerns the target Peroxisome proliferator-activated receptor gamma (Homo sapiens) (UniProt P37231). Nature of the assay: qHTS assay to identify small molecule agonists of the peroxisome proliferator-activated receptor gamma (PPARg) signaling pathway (AID 743094; active means well fitted activation curve with a large enough effect in the signal ratio in the repeat runs, not every such curve was filed as active; inconclusive means weak or mixed curves, or effect the other way; inactive means no such curve, though single readings can be large or run the other way; the % refers to the signal ratio). The method in brief: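 Quantitative HTS agonist mode: stable HEK293H line with UAS-beta-lactamase reporter under PPARg control, 17 h compound exposure at 37C, fluorescence after 1 h FRET substrate loading at room temperature.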

Assay [12] is described as follows: qHTS assay to identify small molecule antagonists of the peroxisome proliferator-activated receptor gamma (PPARg) signaling pathway - cell viability counter screen (AID 743194). Further: nearly all actives have a fitted effect of over 55% in size. The procedure, abridged:
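Viability was measured as CellTiter-Glo luminescence in GeneBLAzer PPARg UAS-bla HEK293H cells. These cells had been exposed 17 h at 37 C to compounds together with rosiglitazone at 50 nM final, with the beta-lactamase readout taken in the same wells.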

Assay [13] in a line: qHTS assay for small molecule agonists of the antioxidant response element (ARE) signaling pathway (AID 743202; active means well fitted activation curve with a large enough effect in the signal ratio in the repeat runs, not every such curve was filed as active; inconclusive means weak or mixed curves, or effect the other way; inactive means no such curve, though single readings can be large or run the other way; the % refers to the signal ratio; further: potency means the concentration at half of the fitted maximal effect). The method in brief: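 An ARE-responsive beta-lactamase gene stably integrated in HepG2 cells serves as reporter. After 5 h plating and 16 h compound incubation at 37 C, fluorescence of the B/G FRET substrate was measured.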
The nature of assay [14]: qHTS assay for small molecule agonists of the antioxidant response element (ARE) signaling pathway - cell viability counter screen (AID 743203; calls by dose curve; further: nearly all actives have a fitted effect of over 55% in size). The procedure, abridged: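 Seeded at 2,000 cells/well, ARE-bla HepG2 cells were incubated 5 hrs before compound addition. After 16 hrs of treatment at 37C with 5% CO2, CellTiter-Glo reagent was added and luminescence read 30 min later.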

Assay [15] can be described thus: qHTS assay for small molecule activators of the heat shock response signaling pathway (AID 743210; active means well fitted activation curve with a large enough effect in the signal ratio in the repeat runs, with a control signal flat, not every such curve was filed as active; inconclusive means weak or mixed curves; the % refers to the signal ratio; further: potency means the concentration at half of the fitted maximal effect;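 on activation: HeLa cells with beta-lactamase reporter driven by heat shock elements; series mostly up to about 63 µM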). The method in brief:
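In HSE-bla HeLa cells, 5 h compound incubation (37 C) precedes addition of LiveBLAzer B/G substrate; after 2.5 h at room temperature, fluorescence intensity indicates reporter induction.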

Assay [16] in a line: qHTS assay to identify small molecule agonists of the peroxisome proliferator-activated receptor delta (PPARd) signaling pathway - cell viability counter screen (AID 743211). Further: nearly all actives have a fitted effect of over 55% in size. Further: potency means the concentration at half of the fitted maximal effect. The procedure, abridged: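 PPARd-bla HEK293H cells (3000/well) were pre-incubated 5 h at 37 C, then exposed to compound for 17 h at 37 C. After 2 h with LiveBLAzer substrate, CellTiter-Glo was added to the same wells; luminescence read after 30 min at room temperature.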

For assay [17], the target named is Peroxisome proliferator-activated receptor gamma (Homo sapiens) (UniProt P37231). Nature of the assay: qHTS assay to identify small molecule antagonists of the peroxisome proliferator-activated receptor gamma (PPARg) signaling pathway (AID 743191; calls by dose curve; further: series mostly up to about 63 µM; nearly all actives have a fitted effect of over 30% in size). The method in brief: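 Beta-lactamase reporter under UAS control in HEK293H PPARg-bla cells; compound treatment 17 h at 37C. Read-out: fluorescence intensity after 1 h room-temperature incubation with LiveBLAzer B/G FRET substrate.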
Chain of Peroxisome proliferator-activated receptor gamma (Homo sapiens) (P37231 whole entry, looked up): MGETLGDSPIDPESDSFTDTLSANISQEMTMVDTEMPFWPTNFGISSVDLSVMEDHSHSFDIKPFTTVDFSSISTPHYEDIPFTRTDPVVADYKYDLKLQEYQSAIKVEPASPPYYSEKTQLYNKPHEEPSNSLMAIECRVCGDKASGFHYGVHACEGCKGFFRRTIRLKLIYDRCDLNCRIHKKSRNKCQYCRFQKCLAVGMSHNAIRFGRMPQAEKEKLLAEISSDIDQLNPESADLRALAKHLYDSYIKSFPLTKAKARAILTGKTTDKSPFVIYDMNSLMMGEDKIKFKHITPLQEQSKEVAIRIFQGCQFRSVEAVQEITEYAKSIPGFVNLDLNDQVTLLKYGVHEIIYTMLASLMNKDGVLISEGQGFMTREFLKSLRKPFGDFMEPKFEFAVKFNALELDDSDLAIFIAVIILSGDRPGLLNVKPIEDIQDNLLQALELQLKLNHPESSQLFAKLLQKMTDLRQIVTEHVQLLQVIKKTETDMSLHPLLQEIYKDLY

Assay [18] is described as follows: qHTS assay for small molecule activators of the heat shock response signaling pathway - cell viability counter screen (AID 743209). Further: nearly all actives have a fitted effect of over 50% in size. Further: potency means the concentration at half of the fitted maximal effect. The method in brief: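 First, HSE-bla HeLa cells were seeded at 1500 cells/well and kept overnight at 37 C. Next, compounds were pinned in and incubated 5 h. After the FRET substrate step, CellTiter-Glo was added and luminescence read 30 min later.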

Where “and” joins values, the source holds several entries; their conditions need not be identical. Identical values can stand only once. Some compounds were tested as several samples or in several runs, with calls that do not always agree. Calls of active or inactive are those of the source. Unless noted, the call rests on the fitted dose curve; in most records, active means well fitted curve in the direction sought with a large enough effect in the repeat runs; inconclusive means weak or mixed curves; inactive means no such curve, though single readings can be large; an effect the other way counts as inactive or inconclusive.
On the % scale 0 is the no-effect control and ±100 the full control effect.

Chain of Aryl hydrocarbon receptor (Homo sapiens) (P35869 whole entry, looked up): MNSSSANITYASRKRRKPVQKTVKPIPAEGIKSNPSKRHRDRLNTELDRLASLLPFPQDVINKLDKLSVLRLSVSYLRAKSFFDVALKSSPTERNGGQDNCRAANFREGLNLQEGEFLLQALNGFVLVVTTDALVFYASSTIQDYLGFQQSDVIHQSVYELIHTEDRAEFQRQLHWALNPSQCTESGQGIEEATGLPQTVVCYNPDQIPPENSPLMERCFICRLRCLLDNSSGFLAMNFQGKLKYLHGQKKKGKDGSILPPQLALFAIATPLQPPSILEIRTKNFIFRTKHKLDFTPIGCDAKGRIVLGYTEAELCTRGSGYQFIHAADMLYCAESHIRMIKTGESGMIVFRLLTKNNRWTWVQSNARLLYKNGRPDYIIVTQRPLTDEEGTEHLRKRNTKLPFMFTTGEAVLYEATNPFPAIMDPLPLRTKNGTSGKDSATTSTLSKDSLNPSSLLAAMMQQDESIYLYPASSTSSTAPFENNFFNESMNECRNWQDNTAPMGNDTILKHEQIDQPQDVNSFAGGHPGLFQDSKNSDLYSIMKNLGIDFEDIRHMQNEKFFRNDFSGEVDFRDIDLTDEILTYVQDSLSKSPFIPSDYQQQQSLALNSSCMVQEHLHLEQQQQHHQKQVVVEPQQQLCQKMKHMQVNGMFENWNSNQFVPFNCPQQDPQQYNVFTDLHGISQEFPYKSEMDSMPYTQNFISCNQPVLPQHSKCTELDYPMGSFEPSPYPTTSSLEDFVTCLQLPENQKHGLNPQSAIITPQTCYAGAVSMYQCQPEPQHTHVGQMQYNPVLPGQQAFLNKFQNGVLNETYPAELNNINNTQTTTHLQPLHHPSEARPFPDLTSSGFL

As to `CC[C@@H](N)CO`, the Potency result in assay [1], in assay [2], in [3], in assay [4], in assay [5] and in assay [6] was “inactive” in each case. Besides, the Potency entry (in assay [7]; with Aromatase (Homo sapiens); in [8]; in [9]; in [10]; in [11]) was “inactive” throughout. The Potency entry in assay [12], in [13], in [14], in assay [15] and in assay [16] was “inactive” in each case.
As to `NC(N)=Nc1nc(CSCC/C(N)=N/S(N)(=O)=O)cs1`, the Potency entry in [1], in [2], in [3], in assay [4], in [5] and in [6] was “inactive” in each case. The Potency result (in assay [7]; with Aromatase (Homo sapiens); in [8]; in [10]; in [11]; in [17]) was “inactive” throughout. For the same molecule, the Potency result in assay [12], in [13], in assay [14], in assay [18], in assay [15] and in assay [16] was “inactive” in each case.
`O=c1n(CC2CO2)c(=O)n(CC2CO2)c(=O)n1CC1CO1` (stereo not given): the Potency was 6.68 µM (active) and 8.58 µM (active) and 4.33 µM (active) in assay [1]; “inactive and 48.3 µM (active)” in the assay with Aromatase (Homo sapiens); “inactive and 34.2 µM (active)” in assay [8]; 4.33 µM (active) in assay [13]; 35.8 µM (active) and 43.6 µM (active) in assay [15]. For the same molecule, the Potency entry in assay [2], in [3], in assay [4], in assay [5], in assay [7] and in assay [9] was “inactive” in each case. Also, the Potency result in [10], in assay [12] and in [16] was “inactive” in each case.
As for `O=C1Nc2ccccc2C1(c1ccc(O)cc1)c1ccc(O)cc1`, the figures for the Potency in assay [1] and in assay [7] were 54.5 µM (active) and 0.969 µM (active), respectively. The Potency entry (in assay [2]; in [3]; in assay [4]; in the assay with Aromatase (Homo sapiens); in assay [9]; in assay [14]) was “inactive” in each case. In addition, the Potency result in assay [18], in assay [15] and in [16] was “inactive” in each case.
`Cc1cc(C(C)(C)C)c(O)c(C(C)(C)C)c1`: the Potency result (in assay [1]; in assay [2]; in [3]; in assay [7]; with Aromatase (Homo sapiens); in assay [8]) was “inactive” throughout. Also, the Potency result in [9], in [10], in assay [11], in [17], in [12] and in assay [13] was “inactive” each time. Moreover, the Potency entry in assay [18] and in assay [15] was “inactive” each time. Further, the Potency in [16] was 43.8 µM (active) and inactive.
Regarding `CC1COc2c(N3CCN(C)CC3)c(F)cc3c(=O)c(C(=O)O)cn1c23` (stereo not given), the Potency entry (in assay [1]; in [2]; in assay [3]; in [7]; in the assay with Aromatase (Homo sapiens); in assay [8]) was “inactive” in each case. Moreover, the Potency result in [9], in [10], in assay [11], in assay [17], in [12] and in assay [13] was “inactive” each time. Also, the Potency entry in assay [15] and in assay [16] was “inactive” in each case.
On to `CCC[C@H](N[C@@H](C)C(=O)N1[C@H](C(=O)O)C[C@@H]2CCCC[C@@H]21)C(=O)OCC`, for which the Potency entry in assay [1], in [2], in assay [3], in assay [4], in [5] and in assay [6] was “inactive” each time. Also, the Potency entry (in the assay with Aromatase (Homo sapiens); in assay [8]; in [9]; in assay [10]; in assay [11]; in assay [17]) was “inactive” each time. Also, the Potency entry in assay [12], in assay [13], in assay [14], in [18], in assay [15] and in assay [16] was “inactive” each time.
For `Nc1nc2ccccc2[nH]1`, the Potency result in assay [1], in assay [2], in [3], in [4], in [5] and in [6] was “inactive” in each case. Further, the Potency entry (in assay [7]; with Aromatase (Homo sapiens); in assay [8]; in assay [10]; in assay [11]; in assay [17]) was “inactive” in each case. Moreover, the Potency entry in assay [12], in assay [13], in [14], in assay [15] and in assay [16] was “inactive” each time.
Regarding `CCCOC(=O)c1cc(O)c(O)c(O)c1`, the Potency entry (in [1]; in assay [2]; in [3]; in [6]; in [7]; with Aromatase (Homo sapiens)) was “inactive” each time. The Potency entry in assay [10], in assay [11], in assay [12], in [14], in [15] and in assay [16] was “inactive” throughout. Moreover, the Potency is 9.52 µM [inconclusive] (active) and 19.4 µM [inconclusive] (active) and 61.6 µM [inconclusive] (active) in assay [4]; 26.6 µM (active) and inactive in assay [5]; 4.22 µM (active) and inactive in assay [9]; 15.3 µM (active) in assay [13].
Regarding `COc1cc(C(=S)N2CCOCC2)ccc1O`, the Potency result in [1], in assay [2], in [3], in assay [4], in [5] and in [6] was “inactive” each time. Moreover, the Potency entry (in assay [7]; with Aromatase (Homo sapiens); in [8]; in assay [9]; in assay [10]; in assay [11]) was “inactive” throughout. Further, the Potency result in assay [12], in assay [13], in assay [18] and in assay [16] was “inactive” each time.
As to `Oc1c(Cl)cc(Cl)cc1Sc1cc(Cl)cc(Cl)c1O`, the Potency was 8.63 µM (active) [middle of 4 runs] in assay [1]; 21.9 µM (active) and 44.4 µM (active) and 27.5 µM (active) in assay [3]; 26.6 µM (active) and 48.6 µM (active) in assay [6]; 21.1 µM (active) and 15.4 µM (active) and 17.5 µM (active) with Aromatase (Homo sapiens); 43.8 µM (active) and 49 µM (active) and inactive in assay [18]. For the same molecule, the Potency result in [2], in assay [4], in assay [7], in [9], in assay [10] and in assay [15] was “inactive” throughout.
On to `COC(=O)/C=C/c1ccccc1`, for which the Potency entry in [1], in assay [2], in assay [3], in assay [4], in assay [6] and in assay [7] was “inactive” in each case. For the same molecule, the Potency result (in the assay with Aromatase (Homo sapiens); in assay [8]; in assay [9]; in assay [10]; in assay [11]; in assay [17]) was “inactive” throughout. Also, the Potency entry in [12], in assay [13], in assay [14], in [18], in assay [15] and in [16] was “inactive” throughout.

The values above are taken from PubChem BioAssay (Tox21).
